# Tg IFNy HTS: inhibitors of Toxoplasma gondii growth with IFN-gamma; Toxoplasma gondii growth in IFN-gamma-treated host cells; hits give low values; activity change, negative = inhibition, % (test concentration not listed); hit rate 3.8% among 69,000; in the data active = activity change below about -70%, passing the limit was not always enough;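 note: host cells are HeLa cells infected with Toxoplasma gondii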
# * hit, by the source's call; i = inactive. Only a selection was taken, and hits are over-represented in it overall.
SMILES,Tg IFNy HTS
CCN(C)C(=O)c1cnc(-c2noc3cc(N4CCCCC4)ccc23)s1,-44
N#CC1(c2ccc(NC(=O)c3cccnc3NCc3ccncc3)cc2)CCCC1,-72*
CCc1cccc(NC(=O)CCC(=O)N2CC3C[C@@H]4CC2C[C@H](C3)C4)c1,8
COc1ccc2oc(C(=O)O)c(C)c2c1,31
C[C@H](CO)N1C[C@H](C)[C@@H](CN(C)CC2CC2)OCCCC[C@H](C)Oc2ccc(NC(=O)c3ccccc3)cc2C1=O,92
Cc1csc2c(N3CCc4nnc(C5CCCO5)n4CC3)ncnc12 (stereo unspecified),1
CN(C/C=C/c1ccccc1)CC1(CO)CC1,3
COc1ccc(C(=O)NCCc2sc(-c3ccc(Cl)cc3)nc2C)cc1,-76*
CCCCCCCc1ccc(C(=O)NC(=S)Nc2cc(C)on2)cc1,-92*
C=CCn1c(=O)c(C(=O)Nc2ccc(C(C)C)cc2)c(O)c2ccccc21,215
Cc1ccc2c(CN3CCN(CC(=O)Nn4c(C)nc5sc(C)cc5c4=O)CC3)cc(=O)oc2c1,0
COc1cccc(-c2ccc(O)cc2)n1,28
Cn1cnc2cc3c(Nc4cccc(Br)c4)ncnc3cc21,1
O=C(NC1CCN(Cc2ccccc2)CC1)c1ccc(I)cc1,10
Cc1onc(-c2ccccc2)c1CNC(=O)C1CCN(c2nccc(C(F)(F)F)n2)CC1,-66
COC(=O)c1cc(NC(=S)NC(=O)c2ccc(Cl)cc2)cc(C(=O)OC)c1,6
c1cncc(CN(CCCN2CCOCC2)Cc2ccnc(N3CCSCC3)n2)c1,-17
CCOC(=O)c1nc(Nc2cc(C)c(Cl)cc2OC)c2ccccc2n1,-43
Cc1ccc(-c2nc(CNS(=O)(=O)c3ccc(C(C)C)cc3)c(C)o2)cc1,-105*
CCN(C(=O)c1nc2c(s1)CCCN2C)C(C)C,37
Cc1nc(-c2ccc(F)cc2)sc1CCNC(=O)c1ccccc1Cl,-72*
COC[C@H]1CCCN1Cc1ccc(C(=O)Nc2cnn(C)c2)cc1,3
COc1ccc(CN(C)C[C@@H]2OCCCC[C@H](C)Oc3ccc(NC(=O)C4CCCCC4)cc3C(=O)N([C@H](C)CO)C[C@H]2C)cc1,-25
CN1CCN(c2cc(C(F)(F)F)ccn2)CC1C(=O)O (stereo unspecified),-4
O=C(c1ccc(-c2ccoc2)nc1)N1CCC(CCc2ccccc2)CC1,-11
SMILES,Tg IFNy HTS
O=C(Cc1ccc2c(c1)CCC2)NCCN1CCC(O)(c2ccc(F)cc2)CC1,-76*
Cc1cnc2n1CCN(C)C21CCN(C(=O)c2ccco2)CC1,4
Cc1nc(C)c(Oc2ccc(Cl)cc2Cl)c(Sc2cccc(C(F)(F)F)c2)n1,-107*
CCN(Cc1ccncc1)C(=O)CCNC(=O)c1ccc(F)cc1,75
CC(C)n1cnc2c(-c3cccnc3)nc(C3CCN(Cc4ccccn4)CC3)cc21,-35
N#Cc1ccc(N2CC3(CCN(C(=O)c4cnccn4)C3)CC2=O)cc1 (stereo unspecified),115
C=CCC1(CC=C)CCN1C(=O)c1cc(=O)c2cc(C)c(C)cc2o1,3
O=C(Nc1ccccc1-c1ccccc1CO)C1CC1,6
CCc1nc(OCC(=O)NCc2ccc(C)cc2)c2ccccc2n1,-5
Cc1nccn1CC1(O)CCN(C(=O)C(Cc2ccc(F)cc2)c2ccccc2)CC1 (stereo unspecified),60
CCN(Cc1cccc(C)n1)Cc1nc(COC)no1,0
O=S1(=O)[C@@H]2CCNCC[C@H]2CN1Cc1ccccc1,-22
CCN(C(=O)c1cnc(NC)nc1)C1CCN(C)CC1,-1
Cc1cccc(NC(=O)Cn2c(=O)cc(C(=O)N3CCC(C)CC3)c3ccccc32)c1C,14
COc1ccc2[nH]nc(C(=O)N3C[C@H]4CC=C(C)C[C@H]4C3)c2c1,-42
C[C@@H]1CCCCO[C@H](CN(C)Cc2ccncc2)[C@H](C)CN([C@H](C)CO)C(=O)c2cc(NS(=O)(=O)c3ccc(Cl)cc3)ccc2O1,-103*
CCOc1ccc(NC(=O)Nc2ccc(-c3nc(-c4ccccc4)co3)cc2)cc1,6
CN1C(=O)c2cc(NC(=O)Nc3cccc(C#N)c3)ccc2OC[C@H]2O[C@@H](CC(=O)NCc3ccc(Cl)cc3)CC[C@@H]21,-5
CN1CCN([C@@H]2CCN(S(C)(=O)=O)[C@H]2Cc2cnn(C)c2)CC1,-16
O=C(NCCc1csc(-c2cccc(F)c2)n1)c1cccc(Br)c1,-81*
COc1ccccc1C(=O)Nc1ccc(-c2nc(-c3ccc(C)cc3)co2)cc1,-55
O=C(c1ccccc1F)N1CCc2c([nH]c3ccccc23)C1c1ccc(F)cc1 (stereo unspecified),281
CCCc1c(-c2nc(-c3ccc(C(C)(C)C)cc3)no2)cnn1-c1ccccc1,-97*
Cn1ccc2c(-c3cccc(O)c3)ccnc21,-77*
Cc1c(C)c(C)c(C(=O)c2cccs2)c(C)c1C,-4
SMILES,Tg IFNy HTS
COc1ccccc1C(=O)Nc1cc2cc(Br)ccc2oc1=O,13
COc1ccc(-c2cc3c(=O)n(Cc4nc(-c5ccc(OC(C)C)cc5)oc4C)ccn3n2)cc1OC,-92*
CC(=O)[C@H]1CCC2C3CC=C4C[C@@H](O)CC[C@]4(C)C3CC[C@@]21C (stereo partly specified),11
O=C1CCCc2occ(C(=O)N3CCc4[nH]nc(Cc5ccccc5)c4C3)c21,-8
Cc1ccc2nc(Cc3ccc(NC(=O)CCc4nc5ccccc5[nH]4)cc3)[nH]c2c1,223
Cc1ccc(CN(CCCn2ccnc2)Cc2cc3c(cc2Cl)OCO3)o1,14
O=C1CCC2(CCN1)CCN(C(=O)c1cnc(-c3cccs3)nc1)CC2,6
O=C(O)c1c2c(nc3ccccc13)CSc1ccc(Cl)cc1-2,23
CC(=O)NCC1=CCCN(Cc2nccn2C(C)C)C1,11
O=C1NCN(c2ccccc2)C12CCN(CCCC(c1ccc(F)cc1)c1ccc(F)cc1)CC2,-81*
CCc1ccc(Nc2nc(C(=O)NCc3ccc(OC)cc3)nc3ccccc23)cc1,1
Cc1ccc(Cl)cc1NC(=O)COc1ccccc1Br,-83*
COc1ccc(OC)c(NC(=O)c2nc(Nc3ccc(C)cc3)c3ccccc3n2)c1,-45
CC(C)(C)C(=O)N1C[C@@H]2c3nc(NCC4CC4)ncc3CS(=O)(=O)[C@H]2C1,-6
Cc1ccc(NC(=O)c2c(O)c3cccnc3n(-c3ccc(F)cc3)c2=O)cc1C,-39
Cc1nnnn1-c1ccc(CC(=O)N2CCc3c([nH]c4ccccc34)C2C)cc1 (stereo unspecified),-5
CCc1ccc(Nc2nc(C(=O)NCc3ccc(C)cc3)nc3ccccc23)cc1,-12
Cc1cc(C)n(Cc2nc(-c3ccc(NC(=O)C4CCCO4)cc3)oc2C)n1 (stereo unspecified),104
CSCC[C@H](NC(=O)[C@@H](N)Cc1c[nH]c2ccccc12)C(=O)N[C@@H](CC(=O)O)C(=O)N[C@@H](Cc1ccccc1)C(N)=O,25
Cc1ccc(Cn2c(=O)c3nn(C)cc3n3c(=O)n(Cc4nc(-c5ccc(C)cc5)oc4C)nc23)cc1,15
C(=C\c1ccccc1)/CN1CCN(C(c2ccccc2)c2ccccc2)CC1,14
COC(=O)C1=C(C)NC(C)=C(C(=O)O[C@@H]2CCCN(Cc3ccccc3)C2)[C@@H]1c1cccc([N+](=O)[O-])c1,32
c1cc2nc(C3CCNCC3)nn2cc1NC1CCC1,26
Cc1ccsc1C(=O)N1CCC(N2CCOCC2)CC1C(=O)O (stereo unspecified),124
Cn1cc(-c2cnc3n2CCC32CCN(S(C)(=O)=O)CC2)cn1,0
COc1ccc(OC)c(CNC(=O)c2nc(N3CCOCC3)c3ccccc3n2)c1,-40
Cc1nonc1CN(C)Cc1ccccc1N1CCCCC1,2
COc1cc(C(=O)N(C)CCOc2ccccc2OC)c2ccccc2n1,-93*
COc1ccc(-c2cnc3c(-c4cccc5ncccc45)cnn3c2)cc1,-23
